Compounds without any hit were thinned out: in the full panel of roughly 83,000, 20% have a hit.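 Cell lines were cultured in 96-well plates, exposed to a single compound concentration, and assessed for percent growth 48 hours later.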 Activity calls are given as the source filed them. The calls were made as follows: active = growth percent below 10; inactive = the rest.

For this experiment, the system named is HL-60(TB) leukemia. Put plainly: NCI-60 one-dose screen, 48 h (100 = growth as untreated, 0 = no growth, -100 = all killed). The settings on record: 10 µM unless noted.
As to `O=C(CNC(=O)c1cccc2ccccc12)Nc1ccccc1Cc1ccccc1`, the growth was -15.9% [5 µM] (active).

`NS(=O)(=O)c1ccc(-n2ncc3c(=O)[nH]c(CN4CCN(c5cc6c(cc5F)c(=O)c(C(=O)O)cn6C5CC5)CC4)nc32)cc1`: the growth was 98% (inactive).

For `CSc1nc(N)c2[nH]c(-c3cc4ccccc4[nH]c3=O)nc2n1`, the growth was 88.8% (inactive).

On to `C#Cc1ccc(-n2c(/C=C/c3cc(OC)cc(OC)c3)nc3ncccc3c2=O)cc1`, for which the growth was 68.1% (inactive).

Take `CN1CCN(Cc2ccc(NC(=O)c3cncc(C#Cc4cnc(N)c5cccnc45)c3)cc2C(F)(F)F)CC1`: the growth is -13.9% (active).

Turning to `O=C(O)c1cn(C2CC2)c2cc(N3CCN(Cc4nc5c(cnn5-c5ccc([N+](=O)[O-])cc5)c(=O)[nH]4)CC3)c(F)cc2c1=O`, the growth was 92.8% (inactive).

As for `CCOC(=O)Nc1ccc2nc(Sc3ccc(Cl)cc3)sc2c1`, the growth is 10.1% (inactive).

`C=C(C[C@@](O)(C(=O)Oc1ccccc1)C(=O)C1CCCCC1)c1ccccc1`: the growth is 112% (inactive).

In the case of `CC(=O)OC(C)COc1ccc(-c2ccccc2)cc1` (centres undefined), the growth is 104% (inactive).

Take `C[N+](C)(C/C=C/c1ccccc1)Cc1ccccc1`: the growth was 92.6% (inactive).

Turning to `O=C1CC2C=CCN2C=C1NC(=O)C1CCCCC1` (centres undefined), the growth is 101% (inactive).

Take `CCCN1CCN(c2ccc3nc(-c4ccc5nc(-c6ccc(OCC)c(OCC)c6)[nH]c5c4)[nH]c3c2)CC1`: the growth is -23.1% (active).

On to `Cc1cccc(C(=O)O)n1`, for which the growth was 78.1% (inactive).

For the compound `Cc1ccc2c(c1)c1nc3cc(C)c(C)cc3nc1n2CCN(C)C`, the growth is 11% (inactive).

The record behind these values is PubChem BioAssay (NCI).
